This experiment relates to PPARg:RXRa (NR concentration 180 nM, RXRa partner concentration 90 nM). The experiment in a line: PBM binding z-score (relative to random genomic background probes); higher = stronger binding; sequences stand for … in GC…GCGATTGACAGCGTAGAATGAAGG
Summed up: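 Custom Agilent 4×180K protein-binding microarrays carried double-stranded probes, each with a 34-nt variable region. These regions held direct-repeat seeds, single-nucleotide variants, half-site ablations and random human genomic background sequences. Ligand-free nuclear receptor dimers were incubated on the arrays for 1 h, antibodies against each partner (one per run) detected binding, and scanned fluorescence was regression-normalized. Binding z-scores take the random background probes as reference.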
In the case of CCCCGGAGGACAGAAGGTCAGAGCTGTCCGCTTT, the PBM binding z-score is -0.0611. As for CCTACGGGGCCAAAGGTCATTGATTCCAATGCTC, the figure is 11; as for TAGCCTAGCTCATTCAGGGGCCAGTATAGAAAGC, -0.0519; as for TAGCCTAGGTCATTGGGCTAGTATAGTACGCATC, 2.59. Take ATATGTAGGTTAGGGTCATTCCGAAAGTAGGGAA: the PBM binding z-score came out at 7.77. For GACACAGGGTCAGCTAGAGGCCAGAGTATGGAAA, the PBM binding z-score was found to be 3.5. As for CGAACTAGGCCACCAGGACAGTGAAGAGGTTGGA, the figure is 3.12; as for CCGTACGGGTCAAGGTTATAGCACGGGTGGTACG, 4.03.

Regarding CCTACAGGGCCAAAGGTCATTGATTCCAATGCTC, the PBM binding z-score is 8.97. As for CCTACTGGGCCATCAGGTGATTGATATCAACGTT, the figure is 1.29. The figure for ATCGAATGGTCGAAGGTGAGTATACCCACCCGAA is 1.07. As for CCTAGTTGGTCAGGAGGTCACAAACCGGATATGA, the PBM binding z-score was 3.09. As for ATACGTAGGTTACATCCGGGTCATTCAGGCTATG, the figure is 1.57. The figure for CCTTACGGGTCACTGACAGGTCATAGCATTTGGA is 4.81. CCTAGTTGGTCAGGAGGCCACACACCGGATATGA: the PBM binding z-score was 0.848. As for CGAACTAGGTCACCTGGACAGTGAAGAGGTTGGA, the figure is 8.13; as for CGAACTAGGTCACCATGACAGTGAAGAGGTTGGA, 8.32; as for CCTACTGGGCCAAAAATGTCATTGATGCCGATAA, 0.537.

The sequence CGCACTAGGTCACCAGGACAGTGAAGAGGTTGGA yielded a PBM binding z-score of 8.32. As for CGAACTATGTCACCAGGACAGTGAAGAGGTTGGA, the figure is 1.5; as for ATACCAAGGTTATCGTGAGGTCGTTGATACTAAC, 1.24; as for CCTACTGGGCGACGAAAGGTCATTGATTCAGTGA, 2.37.

The record behind these values is the supplement of paper PMC6555819.
